# Source: PubChem BioAssay (National Center for Advancing Translational Sciences (NCATS))
# Luciferase inh = blocks Photinus pyralis firefly luciferase activity; P08659; AID 411; Potency, µM (highest dose often 57.1 µM), for the others: at the highest dose activity change, negative = inhibition, hits mostly inhibitors; actives 2.2% (n = 72,000); purified firefly luciferase, luminescence, 8 min; note: nearly all actives have a fitted effect of over 40% in size
# Target sequence (P08659 whole entry, looked up): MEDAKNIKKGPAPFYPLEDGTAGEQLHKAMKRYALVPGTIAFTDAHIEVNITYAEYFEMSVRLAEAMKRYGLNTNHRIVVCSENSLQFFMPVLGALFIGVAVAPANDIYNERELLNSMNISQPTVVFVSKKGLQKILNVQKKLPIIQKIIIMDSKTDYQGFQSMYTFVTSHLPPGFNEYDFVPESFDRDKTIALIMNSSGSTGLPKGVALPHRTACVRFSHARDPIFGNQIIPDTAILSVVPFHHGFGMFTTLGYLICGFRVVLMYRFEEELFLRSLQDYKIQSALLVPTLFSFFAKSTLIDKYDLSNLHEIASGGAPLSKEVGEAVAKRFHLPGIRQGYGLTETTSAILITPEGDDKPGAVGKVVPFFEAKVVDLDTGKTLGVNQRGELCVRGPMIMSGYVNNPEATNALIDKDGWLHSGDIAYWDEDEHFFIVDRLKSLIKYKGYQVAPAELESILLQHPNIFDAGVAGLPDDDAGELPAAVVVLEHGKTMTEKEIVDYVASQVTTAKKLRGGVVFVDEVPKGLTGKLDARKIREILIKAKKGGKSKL
#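 Titration-based qHTS; buffer 50 mM imidazole pH 7.2, 50 mM KCl, 7 mM MgCl2, 10 uM ATP, 0.01% Tween 20, 0.05% BSA; luciferase/luciferin detector mix added after compound; 8 min, ambient; luminescence.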
# p53ts 39C tox = cytotoxicity in p53ts cells at nonpermissive temperature. H1299-p53A138V viability at 39C, ATP luminescence, 24 h. Potency, µM (top dose mostly 46.1 µM), inactives show at the highest dose activity change, negative = cell killing, hits mostly cytotoxic. actives 1.5% (n = 130,000). AID 902; note: nearly all actives have a fitted effect of over 55% in size
# p53ts 32C tox = p53ts cell cytotoxicity, permissive temperature | H1299-p53A138V at 32C, ATP luminescence viability, 24 h | Potency, µM (top dose mostly 46.1 µM), inactives show top-dose activity change, negative = cytotoxicity, actives largely listed as cytotoxic | actives 0.93% (n = 130,000) | AID 924;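 note: 0% = DMSO and -100% = full killing by reference compound; nearly all actives have a fitted effect of over 55% in size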
#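 ATP-content luminescence (ATPlite) read-out after 24 h compound exposure at 32C in H1299-p53A138V cells (600/well). Tested up to 46 uM. Normalized to DMSO (0%) and 100 uM tamoxifen (100% killing); Hill-fit AC50.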
# The depositor's hits bear a star; ? = inconclusive; / = no result given; [ ] = remark or other dose. Rows were chosen to be rich in hits. Some 2.5% of all compounds tested hit in one or more screens of this group. Calls come from the whole dose curve; as a rule, active = well fitted curve in the direction sought with a large enough effect; inconclusive = small, poorly fitted or top-dose-only effect, or another doubt; inactive = no such curve, though single readings can be large; an effect the other way counts as inactive or inconclusive. Unless noted, % is set by controls: 0 for no effect and ±100 for the full control effect; potency is the fitted concentration of half-maximal effect.
SMILES,Luciferase inh,p53ts 39C tox,p53ts 32C tox
COc1ccc(-c2nc3cnc(N4CCNCC4)nc3n(Cc3cccc(OC)c3)c2=O)cc1,0.4%[11.4 µM],?,-19.8%
CCNS(=O)(=O)c1ccc(C)cc1,/,7.1%,9.9%[1.84 µM]
Clc1cccc(-c2nc(-c3ccccn3)no2)c1,2.51µM*,3.16µM*,5.01µM*
C/C(CCC(=O)OC[C@@H]1O[C@H](C#Cc2ccccc2)C=C[C@@H]1Oc1ccc(C)cc1)=N/OC[C@@H](O)[C@H]1O[C@H]2OC(C)(C)O[C@H]2[C@@H]1O,2.0%[11.4 µM],-7.0%[9.22 µM],1.3%[9.22 µM]
CC1CCCN(CCCNC(=O)c2ccc3c(c2)N(Cc2ccc(Cl)cc2)C(=O)c2ccccc2S3(=O)=O)C1 (stereo not drawn),/,10µM*,?
COC(=O)CSc1nc(N)c2c3c(sc2n1)CCCC3,12.6µM*,/,/
COc1ccc2c(c1OC)C(=O)N(c1cccc(C)c1)C2,7.94µM*,5.01µM*,7.94µM*
Cc1ccc(-c2cc(C(=O)Nc3c(C#N)cnn3C)no2)cc1,12.6µM*,?,?
Cc1ccc(Cl)c2sc(NC(=O)CS(=O)(=O)c3ccc(Cl)cc3)nc12,/,?,3.7%
O=C(Cc1ccccc1)Nc1cccc(-c2nc3cccnc3s2)c1,/,9.7%,8.9%
Cc1ccc(Nc2ncnc3c2nc2n3CCCC2)c(Br)c1,/,/,10µM*
CC(C)(C)C(=O)c1sc(Nc2ccccc2)nc1N,12.6µM*,?,-24.7%
COc1cc(OC)cc(-c2nc(-c3ccc(Br)cc3)no2)c1,1.1%,-5.0%,-8.6%
CN(C)C(=O)c1ccc(-c2ccc3ncnc(NCc4ccccc4)c3c2)cc1,0.3%[2.29 µM],5.4%,9.8%
CCc1ccc(NC(=O)C2CCN(c3nn4cc(-c5ccc(OC)cc5)nc4s3)CC2)cc1,/,/,-4.1%
CCCn1c(-c2ccc(F)cc2)nc2c(NCCCN3CCCCC3C)nc(C)nc21 (stereo not drawn),/,1.2%,-5.4%
CC(=O)N(C)c1nc(-c2ccc(Cl)cc2)cs1,-7.5%,-11.0%,-11.1%
Cc1ccn2c(Nc3ccccc3)c(-c3c[nH]c4ccccc34)nc2c1,/,15.8µM*,-21.8%
O=C(CSc1nnnn1C1CCCC1)Nc1ccc2c(c1)OCO2,1.7%,-15.0%,0.0%
CCc1ccc(NC(=O)C2CCCN2S(=O)(=O)c2ccc3c(c2)CCCC(=O)N3)cc1 (stereo not drawn),/,-13.2%,-3.2%
CC(C)Oc1ccc2c(=O)c3cc(C(=O)O)ccc3oc2c1,-7.3%,?,-27.1%
CCOc1ccc(C(=O)N2CCC(c3nnc(-c4ccccc4OC)o3)CC2)cc1,/,-6.7%,1.7%
CCOC(=O)c1ccc(NC(=O)c2c(NCc3cccs3)sc3c2CCCCC3)cc1,/,16.3%,2.2%
COc1ccc(OCc2cccc(C(=O)Nc3cc(C)on3)c2)cc1,/,6.8%,-4.2%
O=C(Nc1ccccc1-c1nc2ccccc2o1)c1ccc2c(c1)OCCO2,-0.3%,0.3%,-12.0%
SMILES,Luciferase inh,p53ts 39C tox,p53ts 32C tox
COc1ccc(OC)c(-c2ccccc2/C=N/NS(=O)(=O)c2ccc(C)cc2)c1,/,-2.6%[9.22 µM],6.6%[9.22 µM]
CN(C1CCCCC1)S(=O)(=O)c1ccc2c(c1)c(=O)c(C(=O)NCCc1ccc(Cl)cc1)cn2C,/,1.9%,0.1%
CC(C)C(=O)Nc1ccccc1OCc1cc(=O)n2ccccc2n1,/,-14.2%,-5.8%
Fc1ccc(-c2nnc(-c3ccc(Cl)cc3)o2)cc1,-2.2%,?,?
CC(NC(=O)c1ccc2c(c1)CCN2S(C)(=O)=O)c1ccccc1 (stereo not drawn),/,4.5%,-7.8%
Oc1ccc(Nc2nc(-c3ccc(O)cc3)cs2)cc1,15.8µM*,6.7%,-3.1%
COC(=O)NC(CC(C)=O)c1cccs1 (stereo not drawn),/,4.8%[9.22 µM],6.2%[9.22 µM]
N#CC(=C(/N)Sc1ccccc1N)/C(C#N)=C(/N)Sc1ccccc1N,0.9%,7.0%,17.5%
CCc1ccc(NS(=O)(=O)c2ccc(Cl)cc2OC)cc1,/,41.9%,28.5%
CCOc1ccc2nc(C(C)O)[nH]c2c1 (stereo not drawn),-3.5%,-1.2%,-4.6%
COc1cc(C)cc2oc(=O)c(CC(=O)NCCc3ccc(Cl)cc3)c(C)c12,/,12.6µM*,-21.8%
CCCNC(=O)c1cc(-c2ccc(O)cc2)on1,-19.8%,?,?
COc1cccc(Cn2c(=O)c(-c3ccc(Cl)cc3)nc3cnc(N4CCNCC4)nc32)c1,-1.0%[11.4 µM],?,12.6µM*
CCNc1ncc2ncc(=O)n(CCOC)c2n1,0.1%[11.4 µM],2.8%,2.4%
N#Cc1c(/N=C/N2CCOCC2)sc2c1CCCCC2,12.6µM*,-14.4%,-25.6%
Cc1cc(/C=N/n2cnnc2)c(C)n1-c1ccc(OCc2ccccc2F)cc1,2.0%,1.8%,?
Cc1oc(-c2ccc3c(c2)OCCO3)cc1C(=O)NC(CCC(=O)O)C(=O)O (stereo not drawn),1.7%,-1.6%,3.5%
O=C(Nc1ncc(Cc2ccccc2)s1)c1cccs1,10µM*,?,?
Cc1ccnc(N(C(=O)c2cccs2)C(=O)c2cccs2)c1,-15.9%,12.6µM*,?
Cc1ccc(CNC(=O)C(C)n2c(=O)cc(-c3ccccc3)c3c(C)nn(C)c32)cc1 (stereo not drawn),/,-7.1%,16.1%
COc1ccccc1OCC(=O)Nc1ccccn1,10µM*,7.94µM*,10µM*
Cc1ccc(NC(=O)Cn2c(=O)n(Cc3ccco3)c(=O)c3ccc(C(=O)NC4CCCC4)cc32)c(C)c1,/,12.6µM*,-26.5%
O=C(COC(=O)c1cccs1)c1ccc2ccccc2c1,/,-2.1%,-11.8%
COCn1c(-c2ccc(OC)c(OC)c2)nc2ccccc21,15.8µM*,?,?
Cc1cc(C)c2c(=O)n(CC(=O)NCCCN3CCOCC3)sc2n1,12.6µM*,-0.5%,1.7%
SMILES,Luciferase inh,p53ts 39C tox,p53ts 32C tox
COc1cc2c(C#N)c(N3CCOCC3)nc(N)c2c(N)n1,?,-12.9%,-13.3%
CC(=O)N1c2ccc(S(=O)(=O)N3CCN(c4ccc(C)cc4C)CC3)cc2CC1C (stereo not drawn),/,/,-14.7%
COc1ccc(-c2nn(-c3ccccc3)cc2/C=N/n2cnnc2)cc1OC,?,-14.1%,-2.7%
CCN(CC)CCCCNC(=O)c1ccc(Cc2nc3ccccc3[nH]2)cc1,/,5.5%,-1.2%
N#Cc1cccc(NC(=O)c2cc3c(s2)-c2ccc(Cl)cc2SC3)c1,/,10µM*,?
NCOC(=O)Cc1ccc(Br)cc1,2.3%[11.4 µM],-3.7%[9.22 µM],-3.9%[9.22 µM]
CCCN1CCN(CCCNC(=O)c2ccc3c(c2)sc2nc(-c4ccc(OCC)cc4)cn23)CC1,/,12.6µM*,?
COC(=O)c1c(SCC(=O)Nc2cc(C)cc(C)c2)[nH]c2ccccc2c1=O,/,12.6µM*,?
COCCn1c(=O)c(-c2ccc(Cl)cc2)nc2cnc(Oc3cccc(Cl)c3)nc21,1.3%[11.4 µM],-2.8%,-0.3%
Cc1ccc(/C=C/c2nc3ccccc3n2S(=O)(=O)c2ccc(Br)cc2)cc1,/,6.31µM*,5.01µM*
O=C(Cn1c(=O)n(Cc2ccc(F)cc2)c(=O)c2sc3ccccc3c21)NCc1ccccc1,/,-14.4%,0.1%
CCOC(=O)c1ccccc1NC(=O)c1nn(-c2ccc(C)cc2)c(=O)n(C)c1=O,/,3.6%,-8.1%
c1cnc2c(OCc3nc4ccccc4[nH]3)cccc2c1,20µM*,?,-25.6%
Cc1ccc(C)c(Cn2c(=O)n(CCCCC(=O)NCc3ccc4c(c3)OCO4)c(=O)c3ccccc32)c1,/,-29.6%,-8.1%
Cc1ccc(-n2ncc3c(NC4CCCCCC4)ncnc32)cc1Cl,/,?,-21.5%
CCOC(=O)C1CCC(CN(Cc2cccc(Br)c2)S(=O)(=O)c2ccc(C)cc2)CC1 (stereo not drawn),/,?,3.6%
